ASM inhibitor: Inhibitors of Secretory Acid Sphingomyelinase (S-ASM): qHTS. AID 504937, 2011. 0.006% of 340,000 active. Potency, µM (titrated, usually from 57.5 µM), inactives show at the highest dose activity change, negative = inhibition, actives largely listed as inhibitors. Sphingomyelin phosphodiesterase (Homo sapiens), P17405. placental ASM, HMU-PC fluorogenic substrate, 60 min; also: potency is read from the fitted curve at half-maximal effect
Target sequence (P17405 47-631 limits assumed): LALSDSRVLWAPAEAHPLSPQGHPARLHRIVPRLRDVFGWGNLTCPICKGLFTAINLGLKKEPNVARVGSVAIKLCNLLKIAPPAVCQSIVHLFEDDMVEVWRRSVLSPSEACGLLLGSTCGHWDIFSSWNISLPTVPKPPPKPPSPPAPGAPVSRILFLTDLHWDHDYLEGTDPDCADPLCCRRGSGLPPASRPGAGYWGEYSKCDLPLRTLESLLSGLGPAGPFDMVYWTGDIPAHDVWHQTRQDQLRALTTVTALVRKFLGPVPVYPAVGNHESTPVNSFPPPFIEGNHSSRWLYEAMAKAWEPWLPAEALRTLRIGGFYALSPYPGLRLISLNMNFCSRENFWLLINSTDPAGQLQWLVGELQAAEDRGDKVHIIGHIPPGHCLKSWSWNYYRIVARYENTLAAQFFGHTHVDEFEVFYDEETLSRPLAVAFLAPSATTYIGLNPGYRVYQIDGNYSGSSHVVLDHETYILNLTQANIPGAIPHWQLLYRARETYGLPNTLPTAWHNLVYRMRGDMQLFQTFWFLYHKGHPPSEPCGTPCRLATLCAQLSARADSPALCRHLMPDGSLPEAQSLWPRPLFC
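Steps: dispense placental human ASM, pin compound, wait 10 min at room temperature, add HMU-PC0 substrate at 9 uM final, incubate 60 min at 37 °C, add stop solution raising pH to 10, read fluorescence.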
KB-V1 cytotox: qHTS assay for MDR1-selective chemotherapeutics: Primary screen using the drug-selected MDR subline cells KB-V1; Potency, µM (top dose mostly 46.1 µM), usual class: cytotoxic; 3.4% of 400,000 active; KB-V1 MDR cells viability, CellTiter-Glo, 72 h; AID 1347076, 2019; also: potency is read from the fitted curve at half-maximal effect; % is scaled to controls: 0 for no effect and ±100 for the full control effect; nearly all actives have a fitted effect of over 60% in size
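Compound-treated KB-V1 multidrug-resistant cells, 72 h, 37 degrees C; viability by CellTiter-Glo. Fitted qHTS curves give the values.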
KB-3-1 tox: qHTS assay for MDR1-selective chemotherapeutics: Primary screen using the parental adenocarcinoma cell KB-3-1; AID 1347075, 2019; Potency, µM (highest dose often 46.1 µM), hits mostly cytotoxic; KB-3-1 viability, CellTiter-Glo ATP luminescence, 72 h; 1.4% of 400,000 active; also: potency is read from the fitted curve at half-maximal effect; % is scaled to controls: 0 for no effect and ±100 for the full control effect; nearly all actives have a fitted effect of over 60% in size
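KB-3-1 parental drug-naive adenocarcinoma cells in DMEM/10% FBS, incubated 72 h at 37 C with pin-transferred compounds across a concentration series. Viability by CellTiter-Glo luminescence; concentration-response curves fitted after normalization.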
SW480 rerep: A quantitative high throughput screen for small molecules that induce DNA re-replication in SW480 colon adenocarcinoma cells; 1.8% of 340,000 active; SW480 DNA re-replication, Hoechst DNA content imaging, 48 h; Potency, µM (doses to about 46.1 µM), without a hit: top-dose re-replication activation, hits mostly activators; also: potency is read from the fitted curve at half-maximal effect; % of control where 0% means no effect; nearly all actives have a fitted effect of over 55% in size
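Per well, 250 cells were exposed to pinned compound for 48 hr. Nuclear DNA was visualised with Hoechst (40 min, 37 C) and total object intensity recorded by fluorescence scanning.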
MCF10A rerep: A quantitative high throughput screen for small molecules that induce DNA re-replication in MCF 10a normal breast cells. MCF 10A DNA re-replication, Hoechst nuclear intensity, 48 h. Potency, µM (highest dose often 46.1 µM), for the others: at the top dose activity, positive = re-replication, actives largely listed as activators. 2.9% of 350,000 active; also: potency is read from the fitted curve at half-maximal effect; % of control where 0% means no effect; nearly all actives have a fitted effect of over 50% in size
Giardia killer: Small Molecules that selectively kill Giardia lamblia: qHTS; Giardia lamblia trophozoite viability; activity change, % at 7.66 µM, hits read low; 0.15% of 340,000 active; AID 540267, 2011; in the data active = activity change below about -80%; inconclusive = between about -30% and that limit;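 also: parasites exposed to compound for two days anaerobically before the ATP read; % is scaled to controls: 0 for no effect and ±100 for the full control effect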
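Giardia trophozoites, 100 cells per well, were exposed to compounds for 48 hrs at 37 deg C under anaerobic conditions; viability was then read as ATP content by bioluminescence after 15-30 min at room temperature.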
An asterisk follows results filed as active; i = inactive; ? = inconclusive; / = not tested or not shown; ! = not active in a repeat; [ ] = dose if it differs, or a comment. Shown are actives, neighbours in structure and some others; about 6.9% of the full set was active somewhere. Unless noted, calls follow the shape of the dose curve; as a rule, active = well fitted curve in the direction sought with a large enough effect; inconclusive = small, poorly fitted or top-dose-only effect, or another doubt; inactive = no such curve, though single readings can be large; an effect the other way counts as inactive or inconclusive.

SMILES	ASM inhibitor	KB-V1 cytotox	KB-3-1 tox	SW480 rerep	MCF10A rerep	Giardia killer
CSc1ccc2c(c1)C(N1CCN(C)CC1)Cc1ccccc1S2 (configuration not stated)	-9%	i	i	27µM*!	27µM*	-7
Cc1ccc(NC(=O)c2cc(S(=O)(=O)N3CCOCC3)c(Br)s2)cc1	-16%	23µM*	?	2%	1%	-1
CCOC(=O)/C(=C\c1ccccc1)C(=O)CCN1CCOCC1	2%	?	i	0%	21µM*	-2
CC(C)c1ccc(NC(=O)Cn2cc(S(=O)(=O)N3CCN(c4ccccc4F)CC3)c3ccccc3c2=O)cc1	/	i	i	/	/	/
Cc1ccc(C(=O)N/N=c2\oc3ccccc3cc2C(N)=O)cc1	-4%	i	i	-9%	4%	6
OC(CNCc1ccccc1)COCc1ccc(Cl)cc1 (configuration not stated)	3%	i	i	29%	-41%	-8
CCCCNc1c(-c2cccc(-c3ccc(OC)cc3)c2)nc2ccc(C)cn12	412%	?	?	?	4.1µM*	-5
COc1ccc(NC(=O)CSc2nc(C3CC3)nc3ccccc23)cc1	-2%	?	?	13µM*	?	8
COC(=O)c1c(NC(=O)c2nc(SCc3ccc(F)cc3)ncc2Cl)sc2c1CCCC2	/	i	i	/	/	/
CC(C)c1ccc(C2C3=C(COC3=O)Nc3cc4c(cc32)OCO4)cc1 (configuration not stated)	3%	1.2µM*	0.73µM*	?	?	-12
CCOc1ncccc1C(=O)Nc1ccc2c(c1)OCO2	-1%	?	?	-2%	18%	1
C(=C\c1ccnc2ccccc12)/c1ccc(N(Cc2ccccc2)Cc2ccccc2)cc1	/	i	i	/	/	/
c1ccc(-n2ncc3c(NCC4CCCO4)ncnc32)cc1 (configuration not stated)	-2%	?	i	-3%[9.22 µM]	29%	18
COc1ccc(NC(=O)CSc2nc3sc(C)cc3c(=O)n2C)cc1	2%	i	i	-32%	-13%	14
COc1cc2c(cc1OC)C(C)N(C(=O)c1cc3c(s1)-c1c(C)cccc1OC3)CC2 (configuration not stated)	i	i	i	0%	16µM*	?
COc1cccc(C(=O)/C=C2\Sc3ccccc3N2C)c1	460%	i	?	?	18µM*	?
Cc1ccccc1S(=O)(=O)Cc1ccc(C(=O)NCc2ccccc2Cl)o1	/	?	i	/	/	/
CC(=O)C1CCC2C3CCC4CC(=O)CCC4(C)C3C(O)CC12C (configuration not stated)	0%	?	i	-3%	-1%	23
CCOc1ccc(NC(=O)c2cc(C)nc3c2c(C)nn3-c2ccc(C)cc2)cc1	/	i	i	/	/	/
C[C@]12c3[nH]c4cc(-c5ccco5)ccc4c3CCN1C(=O)[C@@H](CC(=O)NCCN1CCOCC1)C[C@@H]2C(=O)N1CCOCC1	16%	?	i	?	4%	-27
O=C(Nc1ccc(F)cc1)c1ncn(-c2ccccc2)n1	/	i	i	/	/	/
COc1ccc(OC)c(NC(=O)COC(=O)c2c3c(nc4ccccc24)CCCC3)c1	?	26µM*	26µM*	1%	?	9
Cc1ccccc1NC(=O)CN1C(=O)S/C(=C\c2ccc(-c3cccc(C(=O)O)c3C)o2)C1=O	52%	i	i	15%	4%	33
O=Cc1ccc(O)c2ncccc12	31%	?	6.5µM*	7.3µM*	1.6µM*	29
Cc1cc2cc3c(=O)[nH]c(=O)cc-3n(CC(O)C(O)C(O)CO)c2cc1C (configuration not stated)	/	i	i	/	/	/
SMILES	ASM inhibitor	KB-V1 cytotox	KB-3-1 tox	SW480 rerep	MCF10A rerep	Giardia killer
O=C1c2ccc([N+](=O)[O-])cc2C(=O)N1c1ccc(Cl)cn1	1%	i	i	13%	-14%	3
Cc1cccn2c(=O)c(C(=O)NCCc3ccccc3)c(O)nc12	/	?	i	/	/	/
Nc1nc(Nc2ccc(Cl)cc2)nc2ccccc12	-11%	18µM*	i	-7%	27%	?
CC(C)c1c(C#N)c(N)nc(SCC(=O)c2cc3ccccc3oc2=O)c1C#N	-3%	?	?	?	15µM*	43
Cc1cc(C(=O)COc2ccccc2C(N)=O)c(C)n1CC1CCCO1 (configuration not stated)	5%	4.6µM*	i	0%	12%	-11
O=[N+]([O-])c1ccc(/C=C/c2cc(Cl)nc3ccccc23)cc1	/	i	?	/	/	/
Cc1ccc(Cl)c(NC(=O)CSc2cccc[n+]2[O-])c1Cl	1%	i	i	-6%	0%	-1
O=C1c2[nH]nc(-c3ccccc3O)c2C(c2ccc(F)cc2)N1Cc1ccco1 (configuration not stated)	-18%	6.5µM*	?	?	?	-16
Cc1ccc(Cl)cc1NC(=O)Cn1c(=O)n(Cc2ccccc2)c(=O)c2oc3ccccc3c21	/	i	i	/	/	/
COc1ccc(NC(=O)C2CCCN(c3nc(C)cc(C)n3)C2)cc1 (configuration not stated)	1%	?	i	-24%	2.9µM*	7
COc1ccccc1C1=NN(C(=S)Nc2ccccc2)C(c2ccco2)C1 (configuration not stated)	-3%	15µM*	?	?	13%	-2
CCC1(C)Cc2c(sc3nnn(CC(=O)Nc4ccccc4)c(=O)c23)CO1 (configuration not stated)	-2%	7.3µM*	i	2%	-3%	-2
CCOc1ccc(C(=O)NC2C(=O)N3C(C(=O)O)=C(COC(C)=O)CSC23)cc1OCC (configuration not stated)	-2%	i	i	-9%	16µM*	-10
COCCn1nnnc1C(c1cc2cc(OC)ccc2[nH]c1=O)N1CCC(Cc2ccccc2)CC1 (configuration not stated)	75%	?	?	19%	?	-9
COc1c(Cl)cc(Cl)cc1/C=C/C(=O)c1ccc(NC(=O)c2cccs2)cc1	-10%	18µM*	?	6.5µM*	3.7µM*	3
O=C1C(=O)C(c2ccc(O)cc2O)Oc2cc(O)cc(O)c21 (configuration not stated)	/	i	i	/	/	9
CCOc1cc(/C=C2/C(=N)N3C=CSC3=NC2=O)ccc1OCCCOc1ccccc1C	17%	i	i	?	3.3µM*	-11

Screening results (PubChem)
